Data reported in PubChem BioAssay (NCI).
Compounds without any hit were thinned out: in the full panel of roughly 83,000, 20% have a hit.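 Note: values are percent growth. 100 is the growth of untreated cells, values between 100 and 0 indicate rising inhibition; between -100 and 0 indicates cell death.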 Unmarked numbers belong to inactive results. Activity calls are given as the source filed them. The calls were made as follows: active = growth percent below 10; inactive = the rest.

How the values were obtained:
Experiment in all cases: NCI-60 one-dose screen, 48 h (100 = growth as untreated, 0 = no growth, -100 = all killed)
Conditions in all cases: 10 µM unless noted
NCI-H23 lung = system: NCI-H23 lung
NCI-H226 lung = system: NCI-H226 lung
NCI-H322M lung = system: NCI-H322M lung
HOP-62 NSCLC = system: HOP-62 NSCLC
NCI-H460 lung = system: NCI-H460 lung
HOP-92 NSCLC = system: HOP-92 NSCLC
NCI-H522 lung = system: NCI-H522 lung
A549/ATCC NSCLC = system: A549/ATCC NSCLC
786-0 renal = system: 786-0 renal
COLO 205 colon = system: COLO 205 colon

SMILES	growth (NCI-H23 lung)	growth (NCI-H226 lung) [%]	growth (NCI-H322M lung)	growth (HOP-62 NSCLC)	growth (NCI-H460 lung)	growth (HOP-92 NSCLC)	growth (NCI-H522 lung)	growth (A549/ATCC NSCLC)	growth (786-0 renal)	growth (COLO 205 colon)
N#Cc1c(NC(=O)c2cccs2)[n+]([O-])c2cc(C(F)(F)F)ccc2[n+]1[O-]	95.2%	97.1	93.7%	112%	109%	33.2%	77.4%	96.1%	114%	109%
C=C(C)[C@@H]1CC[C@]2(C(N)=O)CC[C@]3(C)[C@H](CC[C@@H]4[C@@]5(C)CCCNC(C)(C)[C@@H]5CC[C@]43C)[C@@H]12	76.4%	86.3	101%	91.4%	64%	65.4%	84.4%	65%	87.2%	69.3%
CC(=O)Nc1c(C(=O)Nc2ccccc2)sc2nc3c(cc12)C(OC(C)=O)CCC3 (stereo not given)	98%	92.9	99%	97.1%	108%	86.9%	74.4%	94.2%	71.7%	110%
COc1ccc2[nH]c(=O)c(/C=C/C(=O)c3ccccc3OC)cc2c1	21.3%	38.9	18.3%	8.67% (active)	1.79% (active)	-12% (active)	3.93% (active)	10.4%	8.21% (active)	20.4%
O=C1NCc2ccc3c(-c4cccc(Cl)c4)c[nH]c3c21	35.5%	89.6	47.6%	22.7%	12.9%	52.7%	1.89% (active)	15.8%	31.4%	-27% (active)
CCCn1cc(/C=N\N=C2\C(=O)Nc3ccc(C)cc32)c2ccccc21	48%	92	47.8%	75.3%	32.1%	37.4%	13.8%	63.9%	64.5%	-16.2% (active)
O=c1[nH]nc(-c2ccccc2)c2sc(NC(=S)Nc3ccc(Cl)cc3)nc12	86%	89.3	100%	79.4%	97.6%	97.2%	68.6%	90.7%	92.5%	101%
N#CC1C(c2ccc(Cl)cc2)=Nc2c(c(-c3ccccc3)nn2-c2ccccc2)C12C(=O)Nc1ccc(Cl)cc12 (stereo not given)	50.7%	61.5	79.2%	57.9%	22.3%	-8.89% (active)	55.9%	27.2%	42.9%	51%
O=[N+]([O-])c1ccc(N=Nc2c(O)c(N=Nc3cc([N+](=O)[O-])cc([N+](=O)[O-])c3O)cc(N=Nc3cc(S(=O)(=O)O)cc4cc(S(=O)(=O)O)cc(O)c34)c2O)cc1	96.4%	113	89.3%	98.6%	105%	101%	86.6%	102%	103%	108%
Nc1ccc2c(c1)C(=O)C(=O)c1c-2nc2ccccn12	-42.8% (active)	13.3	-6.65% (active)	-2.15% (active)	0.968% (active)	-21.4% (active)	17.5%	-45.4% (active)	71.4%	-49.2% (active)
COc1cc(C2=NN(c3ccccc3)C(c3cccc(Nc4ccnc5cc(C(F)(F)F)ccc45)c3)C2)cc(OC)c1OC (stereo not given)	79.1%	83.6	85.6%	88.8%	96.2%	73.4%	76.4%	86.5%	101%	86.7%
CC(C)NS(=O)(=O)c1cccc(-c2ccc3c(=O)n(CCCN)c4c(c3c2)C(=O)c2ccccc2-4)c1	93.4%	93.4	115%	91.9%	102%	105%	85.3%	102%	98%	106%
CC(=O)c1ccc(NC(=O)CSc2nnc(-c3cc(-c4ccc(Cl)cc4)nc4ccccc34)o2)cc1	61%	96.4	97.8%	80.6%	46%	94.2%	60.9%	76.7%	63.5%	96.6%
Nc1ccc(C(=O)Nc2cccc(C(=O)Nc3ccc4c(O)c(N=Nc5ccc(N=Nc6ccc(S(=O)(=O)O)cc6)cc5)c(S(=O)(=O)O)cc4c3)c2)cc1	96.8%	111	101%	98.5%	105%	108%	92.3%	102%	103%	114%
